High-throughput results from PubChem.
NPC1 promoter act – activators of NPC1 promoter; 2.4% of 320,000 active; AID 485313; Huh7 NPC1 promoter luciferase reporter, 24 h; Potency, µM (highest dose often 9.22 µM), for inactives: top-dose activation, actives largely listed as activators; further: % of control where 0% means no effect; nearly all actives have a fitted effect of over 60% in size
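Quantitative HTS used a cell-based reporter: Huh7 cells stably bearing the NPC1 promoter upstream of luciferase were treated with compounds for 24 h, and promoter activation was read as luminescence.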
ELG1 genotox – genotoxicity induction in ELG1-luciferase HEK293T cells | HEK293T ELG1-luciferase reporter, luminescence, 16 h | Potency, µM (highest dose often 46 µM), for inactives: at the highest dose activity change, positive = activation, actives largely listed as activators | 1.3% of 330,000 active | AID 504466; further: % of control where 0% means no effect; nearly all actives have a fitted effect of over 60% in size
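HEK293T cells expressing luciferase-tagged ELG1 were exposed to compound or DMSO vehicle for 16 hr at 37 °C and 5% CO2. Luciferase activity was then measured with ONE-Glo after 30 min at room temperature.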
SMN2 splice enh – increases expression of the SMN2 splice variant. Potency, µM (series often up to 46.1 µM), for the others: at the highest dose activity change, positive = activation, usual class: activators. 2.8% of 210,000 active. HEK293 SMN2-luciferase splicing reporter, luminescence, 30-36 h; further: % of control where 0% means no effect; nearly all actives have a fitted effect of over 55% in size
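HEK293 cells carry an SMN2 minigene-luciferase reporter in which exon 7 inclusion puts luciferase in frame. Cells were seeded at 2000 cells/well, attached for 10-12 hours, then exposed to compounds for 30-36 hours at 37C before ONE-Glo luminescence.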
FLuc counter – firefly luciferase modulation, counter-screen for miR-21 project; purified FLuc, Km substrates, luminescence inhibition; Potency, µM (series often up to 57.5 µM), without a hit: top-dose activity change, negative = inhibition, usual class: inhibitors; 6.9% of 360,000 active;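 further: plate controls were vehicle for no effect and reference inhibitor for full effect; nearly all actives have a fitted effect of over 55% in size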
Target sequence (P08659 whole entry, looked up): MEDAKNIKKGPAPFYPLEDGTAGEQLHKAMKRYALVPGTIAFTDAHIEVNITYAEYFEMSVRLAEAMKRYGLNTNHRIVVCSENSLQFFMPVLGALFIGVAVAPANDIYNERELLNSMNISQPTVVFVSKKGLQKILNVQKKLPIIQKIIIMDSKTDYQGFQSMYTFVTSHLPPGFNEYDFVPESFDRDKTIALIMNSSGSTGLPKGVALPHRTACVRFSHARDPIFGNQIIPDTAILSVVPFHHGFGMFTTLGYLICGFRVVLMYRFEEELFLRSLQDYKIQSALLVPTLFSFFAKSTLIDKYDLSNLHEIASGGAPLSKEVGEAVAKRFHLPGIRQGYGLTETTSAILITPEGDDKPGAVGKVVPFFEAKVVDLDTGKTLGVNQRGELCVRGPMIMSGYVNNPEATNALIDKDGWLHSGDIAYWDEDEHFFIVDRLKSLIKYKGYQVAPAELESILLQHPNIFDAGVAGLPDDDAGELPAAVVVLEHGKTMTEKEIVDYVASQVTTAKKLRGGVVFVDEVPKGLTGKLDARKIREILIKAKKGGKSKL
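Biochemical qHTS of compounds, final roughly 60 µM downward over six points, against 10 nM purified firefly luciferase using Km concentrations of substrates (10 uM D-luciferin, 10 uM ATP) in Tris acetate pH 7.5 buffer; luminescence output.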
Rab9 promoter act – Rab9 promoter activation; 2.8% of 320,000 active; Potency, µM (titrated, usually from 9.22 µM), inactives show top-dose activation, negative = inhibition, usual class: activators; AID 485297; Huh7 Rab9 promoter-luciferase reporter, luminescence, 24 h; further: % of control where 0% means no effect; nearly all actives have a fitted effect of over 60% in size
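Luminescence read-out: Huh7 cells stably expressing Rab9-luciferase, treated 24 h with compound at 37 °C, then lysed with luciferase reagent for 10 min at ambient before reading.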
An asterisk follows results filed as active; ? = inconclusive; · = no result given; [ ] = dose if it differs, or a comment. This is a sample that favours compounds with a hit; in the whole collection about 7.4% have one here. The call rests on the fitted dose curve; in most records, active means well fitted curve in the direction sought with a large enough effect; inconclusive means small, poorly fitted or top-dose-only effect, or another doubt; inactive means no such curve, though single readings can be large; an effect the other way counts as inactive or inconclusive. Potency means the concentration at half of the fitted maximal effect.

SMILES	NPC1 promoter act	ELG1 genotox	SMN2 splice enh	FLuc counter	Rab9 promoter act
O=C(c1ccc2c(c1)N(Cc1ccc(F)cc1)C(=O)c1ccccc1S2(=O)=O)N1CCC(Cc2ccccc2)CC1	·	·	-18%	-1%	·
Cc1ccnc(NC(=O)c2oc3ccccc3c2C)c1	2.8µM*	?	·	1.2µM*	2.5µM*
C(=N\Nc1nccc(-c2cccnc2)n1)/c1ccccc1	1.8µM*	12%	·	4.8µM*	1.3µM*
COc1ccccc1CNC(=O)C(C)n1c(=O)cc(C(F)(F)F)c2c(C)nn(C)c21 (stereo not given)	·	·	·	6%	·
CC1=NN(c2ccccc2)C(=O)/C1=C/c1cn(C)c2ccccc12	2%	-2%	·	6µM*	14%
CCOC(=O)c1c(SCC(=O)Nc2nccs2)nc(C)c(C)c1C	2.8µM*	?	·	-1%	2.5µM*
COc1cccc2c1OCC(C(=O)Nc1nccs1)=C2	2.2µM*	?	·	5.4µM*	2µM*
Cc1ccc(-n2nc3ccc(NC(=O)c4cccc([N+](=O)[O-])c4C)cc3n2)cc1	-7%	8%	11%	?	-13%
CC(C)NC(=S)N/N=C1\CCCc2ccccc21	-1%	0%	6%	-1%	-3%
COc1cc(OC)cc(C(=O)Nc2cccc(-c3ccc(N4CCOCC4)nn3)c2)c1	?	?	·	1.5µM*	?
Cc1[nH]n(C(N)=S)c(=O)c1N=Nc1ccc2ccccc2c1	3.2µM*	18µM*	22µM*	3µM*	4µM*
COc1ccc2nc(NC(=O)Cc3ccc(OC)c(S(=O)(=O)N4CCOCC4)c3)sc2c1	11%	-1%	-23%	24µM*	7%
Cc1c(Cl)cccc1NC(=O)Nc1nnc(N(C)C2CCCCC2)s1	·	·	·	-10%	·
C/C(=N\NC(=O)c1ccccc1)c1ccc2c(c1)OCO2	?	18µM*	27%	15µM*	2.8µM*
O=C(c1cc(COc2cccc(C(F)(F)F)c2)on1)N1C[C@@H]2CCC[C@H]1C2	-15%	?	·	24µM*	?
C(=N\c1nc2ccccc2[nH]1)/c1cccs1	-4%	1%	0%	1.1µM*	0%
Cc1ccc(NC(=O)c2ccc(S(=O)(=O)N3CCC(C)CC3)cc2)nc1	0%	18µM*	·	?	-5%
O=C(CNc1ccc(F)cc1)N/N=C1\CCCc2ccccc21	-2%	-3%	-3%	4%	1%
Cc1cc(NC(=O)c2ccc(NC(=O)CCS(=O)(=O)c3cccs3)cc2)ccc1Br	·	·	16µM*	-2%	·
COCCCNC(=O)CCC(=O)Nc1ccc2nc(N3CCOCC3)cc(C)c2c1	2%	7%	?	?	?
CCCn1nc(NC(=O)c2cccs2)c2cc3cc(OC)ccc3nc21	5%	19%	22%	11µM*	6%
CC(C)(C)c1csc(NC(=O)c2ccccc2O)n1	?	-3%	·	0.54µM*	?
C=CCn1c(C)cc(C(=O)COC(=O)C2CC(=O)N(Cc3ccccc3)C2)c1C (stereo not given)	2%	3%	12%	24µM*	-7%
O=C1c2cccnc2-c2ncccc21	3%	4%	7%	-1%	7%
Cc1ccccc1S(=O)(=O)O[C@@H]1NS(=O)(=O)c2ccccc21	·	·	-11%[9.22 µM]	·	·
SMILES	NPC1 promoter act	ELG1 genotox	SMN2 splice enh	FLuc counter	Rab9 promoter act
O=C(CS(=O)(=O)c1nc(-c2ccc(Cl)cc2)cn1-c1ccccc1)Nc1cccc(Cl)c1	·	·	13µM*	?	·
CC(C)(C)c1ccc(C(=O)Nc2ccc(-c3nc4cc(Cl)ccc4o3)cc2)cc1	·	·	-12%	-1%	·
Cc1ccc(Cl)cc1N1CCN(c2ncnc3c2nc2n3CCCCC2)CC1	·	·	·	-2%	·
NC(=O)c1ccc[n+](CC(=O)Nc2ccccc2C(=O)O)c1	2%	1%	·	-1%	6%
O=c1[nH]cnc2scc(-c3ccc(-c4ccccc4)cc3)c12	1.1µM*	1.8µM*	14µM*	1.2µM*	1.1µM*
Cc1ccc(F)cc1NC(=O)c1ccc(OCC2CCCO2)cc1 (stereo not given)	·	12%	·	·	·
CCS(=O)(=O)N1CCc2cc(C(=O)N3CCN(c4cccc(C(F)(F)F)c4)CC3)ccc21	·	·	·	-1%	·
CCOC(=O)c1c(-c2ccccc2)nc2c(C)cccn12	-4%	-8%	-12%	?	1%
NC(=O)c1nsc(C(=O)N(Cc2ccc(F)cc2)C(C(=O)NCC2CCCO2)c2ccc(O)cc2)c1N (stereo not given)	-1%	3%	·	1%	0%
Cc1ccc(N=Nc2c(O)[nH]c3ccc(F)cc23)cc1	3.2µM*	?	·	?	2.8µM*
CC/C=C/C(=O)N1CC2(CC(c3cccc(NC(=O)COc4ccc(Cl)cc4)c3)=NO2)C[C@H]1C(N)=O (stereo not given in full)	5%	-11%	·	12µM*	0%
COc1ccc(CNC(=O)c2cc3oc4ccccc4c3n2C)cc1OC	·	·	?	-12%	·
O=c1cc(-c2ccccc2)oc2ccc(O)cc12	2.8µM*	21µM*	·	9.5µM*	4µM*
CCOc1ccc(C(=O)COC(=O)CNC(=O)C2CCCCC2)cc1	-2%	2%	·	9.5µM*	-5%
CC1(c2ccc(Cl)cc2)NC(=O)N(CC(=O)Nc2cccnc2Cl)C1=O (stereo not given)	1%	-5%	·	3%	-9%
COc1ccc(NC(=O)COC(=O)Cc2ccc(-c3ccccc3)cc2)c(OC)c1	-6%	1%	4%	13µM*	1%
C/C(=N\NC(=O)c1cc(Br)ccc1O)c1cccs1	2µM*	?	18µM*	11µM*	3.5µM*
Clc1cccc(OCc2nc(-c3ccncc3)no2)c1	7%	11%	15%	-19%	23%
O=C(COc1ccc2ccccc2c1)Nc1ccccc1C(=O)O	18%	14%	·	17µM*	25%
COc1ccc(-c2oc3cccnc3c2/C=C/c2ccc(OC)c(OC)c2)cc1	2%	2%	·	7.6µM*	3%
Cc1ccc[n+](CC(=O)Nc2cccc(Cl)c2)c1	-4%	-2%	·	2%	11%
CC(C)(C)NC(=O)CSc1nnc(-c2c[nH]c3ccccc23)o1	5%	5%	·	?	21%
COc1ccc(S(=O)(=O)N2CCCc3ccccc32)cc1OC	-2%	?	·	19µM*	-6%
COc1ccc(CNC(=O)Cc2ccc(NC(=O)N3CCSc4ncccc43)cc2)cc1OC	·	·	·	-8%	·
Cc1cccc(N2CCN(C(=O)c3ccc(NC(=O)c4nsc5ccccc45)cc3)CC2C)c1 (stereo not given)	·	·	·	4.8µM*	·
Clc1ccc(Sc2cnc3ccccc3n2)cc1	·	·	-6%	15µM*	·
Cc1ccc(C(=O)Nc2cccc(OCc3cc(=O)n4c5c(sc4n3)CCCC5)c2)cc1	·	·	-3%	-18%	·
CC(=O)COc1ccc2cc(-c3ccccc3)c(=O)oc2c1	1.1µM*	?	·	?	1µM*
